Unmarked numbers belong to inactive results.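 The calls were made as follows: active = GFP response vs DMSO above 150% with enough events counted; inconclusive = fewer than 70 events counted for a yeast strain; inactive = the rest.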

The nature of this test: MEP2-GFP expression modulation in yeast, confirmation, flow cytometry, third cherry pick, S. cerevisiae (AID 504321).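 Also: median per-cell GFP fluorescence by flow cytometry across all yeast cells; ratio of sample to DMSO median GFP so 100% equals the DMSO level.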 The following applies: S. cerevisiae MEP2-GFP strain, 3 h, at 10 µM, stronger effect = higher value.
For the compound `O=C(Nc1cccc2ccccc12)ON=C1CCCCC1`, the GFP response vs DMSO was 121%.

Take `CCCC(=O)Nn1cnc2c(c1=O)C1(CCCC1)Cc1ccccc1-2`: the GFP response vs DMSO was 105%.

Turning to `Cc1ccc2c(Cl)cc(Cl)c(OCC(=O)O)c2n1`, the GFP response vs DMSO is 108%.

With `O=C(/C=C/Nc1cccc(O)c1)c1ccccc1`, the GFP response vs DMSO was 112%.

As to `CC(=O)Nn1cnc2c(c1=O)C1(CCCC1)Cc1ccccc1-2`, the GFP response vs DMSO was 105%.

`Cc1cccc(C)c1Nc1ncnc(N)c1[N+](=O)[O-]`: the GFP response vs DMSO is 103%.

`CCC(C)Nc1nc(N)c([N+](=O)[O-])c(Nc2ccccc2OC)n1` (stereo not drawn): the GFP response vs DMSO was 114%.

Regarding `C=CCNc1nc(N)c([N+](=O)[O-])c(Nc2cccc(Cl)c2)n1`, the GFP response vs DMSO was 108%.

On to `CC(=O)C(CC(=O)N1CCCC1)C(=O)Nc1ccc(Cl)cc1` (stereo not drawn), for which the GFP response vs DMSO is 105%.

As for `CC(=O)Nc1ccc(-c2nc3cc(Cl)ccc3o2)cc1`, the GFP response vs DMSO is 108%.

In the case of `COCCCNc1nc(N)c([N+](=O)[O-])c(Nc2ccccc2OC)n1`, the GFP response vs DMSO was 110%.

For `O=c1cc(C(F)(F)F)[nH]c2c(OC(F)(F)F)cccc12`, the GFP response vs DMSO is 114%.

Turning to `COc1ccccc1Nc1nc(NCCC(C)C)nc(N)c1[N+](=O)[O-]`, the GFP response vs DMSO was 105%.

In the case of `OCc1ccnc2c(O)cccc12`, the GFP response vs DMSO is 108%.

Take `Nc1nc(NCCOCCO)nc(Nc2cccc(F)c2)c1[N+](=O)[O-]`: the GFP response vs DMSO is 108%.

Take `Nc1ccc(O)c2c1C(=O)c1ccccc1C2=O`: the GFP response vs DMSO is 112%.

On to `COc1cccc(NC(=O)CC(C)=O)c1`, for which the GFP response vs DMSO was 108%.

Take `NC(=O)COc1cccc2cccnc12`: the GFP response vs DMSO is 108%.

The record behind these values is PubChem BioAssay AID504321 (NMMLSC, 2011).
